# Shown are actives, neighbours in structure and some others; about 1.3% of the full set was active somewhere.
# NR5A2 inv ag: NR5A2 inverse agonism in reporter assay. O00482. HEK293T StAR-luciferase reporter, LRH-1 transfected, 24 h. inhibition, % at 3.6 µM. 360,000 compounds, 0.13% hits. AID 602396;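 active means inhibition above the mean inhibition of all tested compounds plus 3 SD, cut at about 73% in these data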;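 further: 0% = DMSO wells and 100% = reporter-only cells lacking LRH-1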
# NCOA3 inh: inhibits human SRC3 coactivator | Q9Y6Q9 | HEK293 GAL4-SRC3 luciferase reporter, luminescence | inhibition, % at 3.6 µM | 360,000 compounds, 0.17% hits | AID 588352;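 active means inhibition above a per-campaign cutoff, the mean of all compounds plus 3 SD, cut at about 60% in these data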;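 further: 0% = DMSO-treated cells and 100% = gossypol-treated cells at 36 µM; higher means less SRC3-driven luciferase light from the GAL4 reporter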
# NR2F2 inh: NR2F2 (human) inhibition, primary screen; HEK293T NGFI-A luciferase reporter, luminescence; inhibition, % at 8.6 µM; 370,000 compounds, 0.7% hits; AID 686940; P24468;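 active means inhibition above a per-plate cutoff, mean inhibition of test wells between control levels plus 3 SD, cut at about 38% in these data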;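 further: cells cotransfected with COUP-TFII expression vector driving the NGFI-A reporter; 0% = median of COUP-TF2 test wells and 100% = reporter-only cells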
# SRC1 inh: human NCOA1 inhibition; Q15788; inhibition, % at 3.6 µM; 360,000 compounds, 0.12% hits; HEK293 GAL4-SRC1 luciferase reporter, luminescence;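 active means inhibition above the campaign mean plus 3 SD, with each screening campaign given its own cutoff, cut at about 60% in these data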;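 further: 0% = DMSO treated cells and 100% = gossypol at 36 µM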
# Target sequence (Q15788 whole entry, looked up, the tested form may be a part): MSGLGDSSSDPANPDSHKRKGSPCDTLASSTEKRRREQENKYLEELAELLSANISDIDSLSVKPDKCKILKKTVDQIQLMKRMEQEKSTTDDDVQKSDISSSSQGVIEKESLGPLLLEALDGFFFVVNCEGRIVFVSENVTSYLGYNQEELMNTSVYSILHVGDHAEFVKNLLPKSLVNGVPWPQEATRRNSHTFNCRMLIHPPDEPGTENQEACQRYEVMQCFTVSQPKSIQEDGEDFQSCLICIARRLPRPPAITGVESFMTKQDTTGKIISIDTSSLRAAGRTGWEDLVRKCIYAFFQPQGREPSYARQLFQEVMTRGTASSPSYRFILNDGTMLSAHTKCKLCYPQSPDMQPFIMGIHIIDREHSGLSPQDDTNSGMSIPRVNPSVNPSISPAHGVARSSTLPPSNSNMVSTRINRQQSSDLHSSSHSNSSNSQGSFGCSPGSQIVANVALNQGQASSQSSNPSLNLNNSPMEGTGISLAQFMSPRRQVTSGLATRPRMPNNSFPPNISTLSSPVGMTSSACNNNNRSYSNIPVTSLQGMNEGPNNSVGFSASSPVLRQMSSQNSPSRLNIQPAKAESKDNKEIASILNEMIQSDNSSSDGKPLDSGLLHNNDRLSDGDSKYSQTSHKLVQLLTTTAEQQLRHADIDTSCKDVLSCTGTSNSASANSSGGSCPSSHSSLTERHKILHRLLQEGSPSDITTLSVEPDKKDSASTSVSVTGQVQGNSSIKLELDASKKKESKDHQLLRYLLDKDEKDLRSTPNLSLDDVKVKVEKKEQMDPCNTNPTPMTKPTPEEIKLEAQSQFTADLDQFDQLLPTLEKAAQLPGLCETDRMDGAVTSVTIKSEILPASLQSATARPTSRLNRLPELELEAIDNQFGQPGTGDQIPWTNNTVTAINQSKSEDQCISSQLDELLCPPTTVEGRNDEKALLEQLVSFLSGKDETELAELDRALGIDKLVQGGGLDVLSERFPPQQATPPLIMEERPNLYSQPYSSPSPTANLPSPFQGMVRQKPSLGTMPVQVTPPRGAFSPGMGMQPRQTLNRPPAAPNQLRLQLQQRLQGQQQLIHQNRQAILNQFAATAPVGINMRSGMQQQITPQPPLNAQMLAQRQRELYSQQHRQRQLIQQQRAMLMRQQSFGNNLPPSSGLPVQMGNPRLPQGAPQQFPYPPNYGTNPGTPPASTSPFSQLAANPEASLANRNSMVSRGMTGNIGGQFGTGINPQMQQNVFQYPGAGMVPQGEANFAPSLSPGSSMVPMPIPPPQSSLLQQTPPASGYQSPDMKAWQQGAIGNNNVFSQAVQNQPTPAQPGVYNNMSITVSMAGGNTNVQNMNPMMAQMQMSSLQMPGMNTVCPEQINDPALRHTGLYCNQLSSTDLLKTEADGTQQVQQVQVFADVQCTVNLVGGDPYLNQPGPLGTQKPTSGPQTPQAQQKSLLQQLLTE
# Gli-Sufu antag: antagonists of Gli-Sufu signaling. 340,000 compounds, 0.74% hits. Sufu-KO-LIGHT fibroblasts, Gli luciferase reporter luminescence. inhibition, % at 5 µM;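 active means inhibition above about 55%, limit read from the data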;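 further: 0% = DMSO-treated cells and 100% = wells with medium but no cells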
# NCOA2 inhibitor: inhibits human steroid receptor coactivator 2; inhibition, % at 9 µM; 370,000 compounds, 0.17% hits; HEK293 GAL4-SRC2 luciferase reporter, luminescence;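 active means inhibition above the mean inhibition of all tested compounds plus 3 SD, set per campaign, cut at about 52% in these data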;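 further: 0% = DMSO treated cells and 100% = cells given Gossypol at 36 µM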
# VP16 Luc counter: counter-screen for COUP-TFII antagonists: inhibitors of VP16; shares compounds with NR2F2 inh; HEK293 Gal4-VP16 luciferase reporter, luminescence; inhibition, % at 8.5 µM; 2,500 compounds, 25% hits; AID 687007; in the data active means inhibition above about 13%
# COUP-TFII conf: COUP-TFII (NR2F2) inhibition, confirmation assay; AID 687008; HEK293 NGFI-A luciferase reporter, luminescence; inhibition, % at 8.5 µM; 2,500 compounds, 45% hits; shares compounds with NR2F2 inh;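 active means mean inhibition over three repeats above a set limit taken from the earlier primary screen, cut at about 38% in these data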;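 further: 100% = cells given the luciferase reporter alone without the COUP-TF2 vector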
# Numbers without * were called inactive; nt = not tested or not shown; ! = not confirmed by another sample.
SMILES,NR5A2 inv ag,NCOA3 inh,NR2F2 inh,SRC1 inh,Gli-Sufu antag,NCOA2 inhibitor,VP16 Luc counter,COUP-TFII conf
CCCCCc1ccc(OCCCC[n+]2ccc(C)cc2)c(CCCCC)c1,42.3,11.6,56.3*,-1.2,86.2*,-16.8,20.6*,31.9
O=C(CN1C(=O)c2ccccc2S1(=O)=O)c1ccc(Cl)cc1Cl,59.1,62.0*,91.0*,55.0,89.8*,87.1*,70.5*,90.1*
Cc1ccc(NC(=O)CSc2ncnc3ccccc23)cc1S(=O)(=O)N1CCCCC1,-24.8,17.9,38.8*,-9.3,4.9,36.4,-6.9,7.8
Cc1cccc(OCC(=O)Nc2ccc(S(=O)(=O)N3CCCC3)cc2)c1,2.4,-8.2,19.5,-19.0,-13.3,4.5,nt,nt
COC(=O)c1cc(C(C)c2c[nH]c3ccccc23)n2ccccc12 (centres undefined),nt,nt,-71.6,nt,nt,22.3,nt,nt
COc1ccc(CNC(=O)c2sc(=O)n(Cc3ccc(-c4ccccc4)cc3)c2C)cc1OC,42.6,14.6,44.5*,9.7,nt,19.4,1.7,40.7*
Cc1cc(C(=O)COc2cccnc2[N+](=O)[O-])c(C)n1-c1ccccc1F,4.5,23.0,47.5*,21.6,28.8,50.9,-99.9,-42.1
O=S(=O)(c1ccc(F)c(F)c1F)N1CCN(c2ncnc3sccc23)CC1,26.5,-8.2,40.3*,11.3,26.5,21.3,-1.7,31.8
Cc1cccc(NC(=O)C2CCN(S(=O)(=O)c3ccc4c(c3)NC(=O)CO4)CC2)c1,13.5,4.7,5.0,-9.6,1.7,-40.9,nt,nt
COC(=O)[C@H](C(C)C)N(Cc1cn(CC2CCCCC2)nn1)S(=O)(=O)c1ccc(F)cc1Br,nt,nt,3.9,nt,nt,10.3,nt,nt
CCN(CC)c1ccc2cc(-c3nc4ccccc4[nH]3)c(=O)oc2c1,-41.9,-30.9,nt,-35.4,-58.1,nt,nt,nt
COc1ccc(OCC(C)CN2CCC(C(O)(c3ccccc3)c3ccccc3)CC2)cc1 (centres undefined),nt,nt,-2.1,nt,nt,-2.1,nt,nt
C[n+]1cn(CC(O)COCc2ccccc2)c2ccccc21 (centres undefined),5.5,-12.4,-3.3,-0.7,-19.1,1.9,nt,nt
O=C(c1c(F)cccc1F)N1CCC(Oc2cccnc2)CC1,nt,nt,-8.3,nt,nt,-1.4,nt,nt
CN(Cc1ccco1)C(=O)c1cccc2c1C(=O)N(Cc1cccnc1)C2,nt,nt,-8.7,nt,nt,7.7,nt,nt
Cc1ccc(C(=O)Nc2ccncc2)cc1S(=O)(=O)N1CCCCC1,27.6,13.6,47.5*,10.2,nt,27.7,-2.9,2.8
CCc1ccc(CCNC(=O)OCCCN2CCC3(CCC(c4ccccc4)CC3)C2=O)cc1 (centres undefined),nt,nt,41.0*,nt,nt,34.1,-7.2,6.9
CC(=O)Nc1ccc(C(/C=C/c2ccccc2)Cc2ccccc2)cc1 (centres undefined),nt,nt,-15.9,nt,nt,16.1,nt,nt
CCOc1ccc(CCNC(=O)c2cc3sccc3n2Cc2ccccc2)cc1OCC,nt,nt,40.1*,nt,nt,nt,-5.2,17.6
CC(C)(C)OC(=O)N1CCC2CCN(S(C)(=O)=O)CC21 (centres undefined),nt,nt,7.0,nt,nt,-1.2,nt,nt
O=C(CSc1ncccc1C(=O)O)Nc1ccc2c(c1)OCCO2,50.3,18.9,55.4*,14.8,-4.6,47.9,-6.0,-3.9
O=S(=O)(c1ccc(-c2csc(Nc3ccc(Br)cc3)n2)cc1)N1CCCC1,34.8,23.4,8.7,21.0,23.9,-17.9,nt,nt
COC(=O)C1CN(C2CCCC2)CCS(=O)(=O)N1Cc1cn(Cc2ccc(F)cc2)nn1 (centres undefined),nt,nt,4.8,nt,nt,-0.2,nt,nt
O=C1c2cccc(OCC(=O)N3CCCc4ccccc43)c2CCN1Cc1cccnc1,7.0,23.0,39.8*,14.7,24.1,9.0,7.1,20.4
C[C@H]1[C@@H](N(C)Cc2cccs2)CC[C@@]23CCCN2C(=O)CCC[C@@H]13,nt,nt,9.9,nt,nt,nt,nt,nt
SMILES,NR5A2 inv ag,NCOA3 inh,NR2F2 inh,SRC1 inh,Gli-Sufu antag,NCOA2 inhibitor,VP16 Luc counter,COUP-TFII conf
O=C(Nc1ccc(-c2cn3ccsc3n2)cc1)c1ccc(F)c(S(=O)(=O)N2CCOCC2)c1,-35.8,28.8,46.9*,4.0,11.3,29.5,-21.9,-13.0
Cc1nn(-c2ccccc2)c(C)c1C(=O)OC(C)C(=O)NC1CCCCC1 (centres undefined),13.7,19.2,59.0*,-7.3,11.3,19.1,-1.0,21.4
Cc1nn(-c2ccccc2)c(C)c1/C=N\N1CCN(Cc2ccccc2Cl)CC1,nt,nt,10.5,nt,nt,16.7,nt,nt
COc1ccc(-c2coc3c(C(=O)Nc4cccnc4)cccc23)c(C)c1,-1.6,-12.6,55.2*,-3.6,nt,-3.0,-15.8,17.9
C[C@H](O)[C@@H]1C(=O)N2CCc3c([nH]c4cccc(-c5ccccc5)c34)[C@@H]2C[C@@H]1N(C)C(=O)c1ccco1,nt,nt,8.1,nt,nt,-15.6,nt,nt
COc1ccc(NC(=O)c2ccc(CNS(=O)(=O)c3cccc(OC)c3)cc2)cc1,8.7,11.3,7.5,-20.4,1.6,-16.2,nt,nt
COCC(=O)OC1CCn2c1nc1c2C(=O)C(C)=C(NC(C)=O)C1=O (centres undefined),96.1*,87.6*,71.8*,89.9*,39.1,72.9*,49.7*,73.6*
Cc1cn([C@H]2C=C[C@@H](CO)O2)c(=O)[nH]c1=O,-1.5,-6.4,60.7*!,-7.7,7.4,-14.8,-0.6,-13.3
CC(C)(C)N(Cc1cn(Cc2ccccc2)nn1)S(=O)(=O)c1ccccc1Br,nt,nt,10.4,nt,nt,20.2,nt,nt
Cc1ccc(-n2ncc3c(NCc4cccnc4)ncnc32)c(C)c1,17.2,21.0,40.8*,19.8,26.6,18.5,-11.9,23.6
O=C(NCCc1ccccc1)OCc1cn(-c2cccc(Cl)c2)nn1,nt,nt,3.8,nt,nt,11.1,nt,nt
CCc1nnc(N/N=C/c2ccc(N3CCC(C)CC3)c([N+](=O)[O-])c2)n1N,28.5,15.8,-3.2,-4.0,-7.2,-43.2,nt,nt
O=C(OC12CCCN(C1)/C(=C/c1ccc(Cl)cc1)C2)C1CCCC1 (centres undefined),nt,nt,3.4,nt,nt,-5.9,nt,nt
CCOCCOC(=O)c1[nH]c2c(c1C)C(=O)CC(c1ccc(OC)c(OC)c1)C2 (centres undefined),9.0,5.8,46.1*,-1.6,7.4,2.3,-4.1,7.1
COc1ccc(CCNC(=O)c2ccc(Cl)c(S(=O)(=O)N3CCCC3)c2)cc1,10.2,12.8,40.8*,0.5,6.8,-29.0,-3.8,19.7
Cc1cc(C2=NNC(=NC3CC3)SC2)c(C)n1-c1ccccc1F,89.5*,88.5*,97.1*,93.0*,92.8*,92.8*,94.0*,108.2*
O=C(OC(c1ccccc1)c1nccc2ccccc12)c1cccc([N+](=O)[O-])c1 (centres undefined),-6.0,-25.1,-5.1,-56.9,-27.5,-29.2,nt,nt
CCCCOc1ccc(C)cc1CN(CCO)CCO,-6.0,3.0,6.9,-14.4,4.0,-20.2,nt,nt

# High-throughput results from PubChem.
